15 compounds from PubChem BioAssay (NCI) can be followed below.

Each structure is given as a SMILES string. This is part of a sample that, as a whole, favours compounds with a hit. Of some 83,000 tested, about 20% had one in any assay.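 Negative percent growth values reflect cell death: -40 means 40% of the cells present at the start died, and -100 means all died.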 Calls of active or inactive are those of the source. How the source made its calls: active means growth percent below 10; inactive means the rest.

The assay relates to UO-31 renal. Kind of assay: NCI-60 one-dose screen, 48 h (100 = growth as untreated, 0 = no growth, -100 = all killed). As to conditions: 10 µM.
For the compound `CCc1ccc(-c2ccc(-n3nc(C)c4c(N)nc(Cc5ccccc5)nc43)cc2)cc1`, the growth was 59.2% (inactive).

On to `O=C(Nc1ccc(F)cc1)c1cc2ccccc2cc1O`, for which the growth was 63.9% (inactive).

For the compound `Nc1nccc(OCCO)n1`, the growth is 91% (inactive).

On to `O=C(CCCCNC(=O)c1nc(-c2ccccc2)n(-c2ccccc2)n1)NO`, for which the growth was 86.4% (inactive).

With `COc1cc(-c2nn(-c3ccc(NC(=O)NCCNS(=O)(=O)c4ccc(F)cc4)cc3)cc2-c2ccncc2)ccc1Cl`, the growth is 31.5% (inactive).

As to `O=C(Nc1ccc2c(O)cc(S(=O)(=O)O)cc2c1)c1ccc([N+](=O)[O-])cc1`, the growth is 91.4% (inactive).

As for `COC(=O)C1(O)NC(=C(C#N)C#N)C(C#N)=C1C(=O)c1ccc(OC)c(OC)c1` (stereo not given), the growth was 86.7% (inactive).

On to `C=CCn1c(SCC(=O)Nc2ccc(C(=O)/C=C/c3ccc(OC)cc3)cc2)nnc1-c1ccc(OC)c(OC)c1`, for which the growth is 65.8% (inactive).

Consider `COc1cc(NC(=O)Nc2cnc(Nc3ccc(N4CCOCC4)cc3)nc2Oc2cccc(OC)c2)cc(OC)c1`, for which the growth is 6.12% (active).

Turning to `O=C(CCl)Nc1ccc(Cc2ccc(NC(=O)CCl)cc2)cc1`, the growth is 54.5% (inactive).

Regarding `Cc1cc(SCc2ccccc2)nc(N)n1`, the growth is 98.1% (inactive).

On to `Cc1nn(-c2ccc(-c3ccc(OC(F)(F)F)cc3)cc2)c2nc(Cc3ccccc3)nc(N)c12`, for which the growth is 28.3% (inactive).

Consider `O=C(Nc1nc(-c2ccccc2)nc2c1sc(=S)n2-c1ccccc1)C(F)(F)F`, for which the growth is 81.2% (inactive).

Consider `S=c1cnc2ccccc2[nH]1`, for which the growth is 76.6% (inactive).

With `O=C(CSc1nnc(-c2ccc(Cl)cc2)o1)Nc1ccc(C(=O)/C=C/c2ccc(Cl)cc2)cc1`, the growth was 69.4% (inactive).
